Laboratory results taken from PubChem BioAssay (NCATS).
Records with an inconclusive call do not appear. Activity calls are given as the source filed them. Calls follow the shape of the dose curve; as a rule, active = well fitted activation curve with a large enough effect in the main read-out, with a control signal flat (not every such curve was filed as active); inconclusive = small, poorly fitted or top-dose-only effect, or effect the other way, or a change in a side signal; inactive = flat fitted curve, though single readings scatter.

What follows are compounds tested against 3',5'-cyclic-AMP phosphodiesterase 4B (Homo sapiens) (UniProt Q07343) (assay: qHTS Assay for Inhibitors of PDE-IV (AID 607; also: % of control where 0% means no effect)). Conditions: HEK293 ACTOne CNG channel cells, membrane potential fluorescence; series mostly up to 22.9 µM; activation (PDE inhibition): at the top concentration.
Chain of 3',5'-cyclic-AMP phosphodiesterase 4B (Homo sapiens) (Q07343 whole entry, looked up): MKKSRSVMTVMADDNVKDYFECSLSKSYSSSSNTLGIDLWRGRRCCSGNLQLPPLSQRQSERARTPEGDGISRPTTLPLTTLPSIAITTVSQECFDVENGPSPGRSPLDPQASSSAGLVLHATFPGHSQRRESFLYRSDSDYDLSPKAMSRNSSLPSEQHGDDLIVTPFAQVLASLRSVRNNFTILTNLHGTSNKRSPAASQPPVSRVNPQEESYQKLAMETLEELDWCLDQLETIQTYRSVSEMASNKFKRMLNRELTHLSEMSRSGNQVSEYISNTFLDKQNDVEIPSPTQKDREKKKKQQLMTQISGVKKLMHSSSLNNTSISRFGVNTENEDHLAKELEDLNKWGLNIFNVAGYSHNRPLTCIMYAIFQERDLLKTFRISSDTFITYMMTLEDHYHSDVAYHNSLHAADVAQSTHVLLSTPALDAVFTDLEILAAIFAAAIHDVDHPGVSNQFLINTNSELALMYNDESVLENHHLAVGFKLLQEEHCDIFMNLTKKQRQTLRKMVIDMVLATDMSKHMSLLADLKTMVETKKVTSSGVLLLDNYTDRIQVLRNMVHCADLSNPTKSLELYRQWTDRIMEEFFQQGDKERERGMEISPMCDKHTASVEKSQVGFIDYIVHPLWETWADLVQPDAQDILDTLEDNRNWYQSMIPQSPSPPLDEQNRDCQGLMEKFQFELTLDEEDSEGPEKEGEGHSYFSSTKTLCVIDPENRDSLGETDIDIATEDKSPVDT
In short: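 ACTOne HEK293 cells carry a modified cAMP-gated CNG channel and express endogenous PDE4; plated 1000 cells/well, compounds up to 22.9 uM final. Membrane-potential dye fluorescence (ex 535/em 590) was read; parental cells received 10 uM forskolin + 100 uM RO 20-1724.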
For `C[C@]1(C2CCCC2)Cc2cc(OCC(=O)O)c(Cl)c(Cl)c2C1=O`, the “activation (PDE inhibition)” value was -0.83% (inactive). For `CCc1cccc2c3c([nH]c12)[C@@](CC)(CC(=O)O)OCC3`, the “activation (PDE inhibition)” value was 2.1% (inactive). `CC(C)C[C@H](NC(=O)[C@@H]1O[C@H]1C(=O)O)C(=O)NCCCCN=C(N)N` was tested, and the “activation (PDE inhibition)” value was 4.54% (inactive).
